“And” between values parts separate entries of the source, which are not always exact repeats. Identical values can stand only once. Records with an inconclusive call do not appear. A call without a number means that no potency is given here. Some compounds were tested as several samples or in several runs, with calls that do not always agree. The source made the active and inactive calls. Unless noted, calls follow the shape of the dose curve; as a rule, active = well fitted curve in the direction sought with a large enough effect in the repeat runs; inconclusive = weak or mixed curves; inactive = no such curve, though single readings can be large; an effect the other way counts as inactive or inconclusive.
Experiments:
[1] = qHTS assay for small molecule agonists of the p53 signaling pathway (AID 651631; calls by dose curve; also: nearly all actives have a fitted effect of over 15% in size; also: potency is read from the fitted curve at half-maximal effect)
How it was run: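 p53RE-bla HCT-116 cells; compounds 16 h, 37 °C; LiveBLAzer B/G FRET substrate 2 h RT; fluorescence intensity read-out, qHTS format.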

[2] = qHTS assay for small molecules that induce genotoxicity in human embryonic kidney cells expressing luciferase-tagged ATAD5 (AID 651632); also: nearly all actives have a fitted effect of over 15% in size
How it was run: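 Quantitative HTS in HEK293T expressing luciferase-tagged ATAD5, whose levels rise upon DNA damage. Exposure ran 16 hr at 37C and 5% CO2, with luminescence read 30 min after Amplite addition at room temperature.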

[3] = qHTS assay for small molecule agonists of the p53 signaling pathway - cell viability (AID 651633; calls by dose curve;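 also: p53RE-bla HCT reporter cells with a stable beta-lactamase p53 reporter; series mostly up to about 83 µM; nearly all actives have a fitted effect of over 30% in size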)
How it was run: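 Viability counter-read: CellTiter-Glo luminescence (30 min, room temperature) in the same p53RE-bla plates. These plates had been exposed to compounds for 16 h at 37 C.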

[4] = qHTS assay for small molecules that induce genotoxicity in human embryonic kidney cells expressing luciferase-tagged ATAD5 - cell viability (AID 651634; calls by dose curve; also: nearly all actives have a fitted effect of over 25% in size)
How it was run: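 After 15.5 hr incubation with compound at 37C, 5% CO2, HEK293T ATAD5-luciferase cells received CellTiter-Fluor reagent; fluorescence intensity was quantified following 30 min at 37C.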

[5] = qHTS assay for small molecule disruptors of the mitochondrial membrane potential - cell viability (AID 720634; calls by dose curve;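 also: human HepG2 liver cancer cells; series mostly up to about 83 µM; nearly all actives have a fitted effect of over 20% in size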)
How it was run: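 ATP-based luminescent viability readout (CellTiter-Glo, 30 min, room temperature) in HepG2 cells multiplexed with the m-MPI membrane potential dye; compound exposure lasted 1 hr at 37 C.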

[6] = qHTS assay for small molecule disruptors of the mitochondrial membrane potential (AID 720635); also: potency is read from the fitted curve at half-maximal effect
How it was run: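 Mitochondrial membrane potential tracked with Mito-MPS dye, red aggregates (ex 540/em 590 nm) against green monomers (ex 490/em 535 nm). Compound treatment 1 hr at 37C, dye 30 min in HepG2.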

[7] = qHTS assay to test for compound auto fluorescence at 590 nm (red) in HepG2 cells (AID 720674)
How it was run: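 1 hr compound incubation on HepG2 cells, 37 C, 5% CO2; plate read ex 540 nm / em 590 nm; intensities reported as Rose Bengal sodium equivalents.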

[8] = qHTS assay to test for compound auto fluorescence at 535 nm (green) in HepG2 cells (AID 720675)
[9] = qHTS assay to test for compound auto fluorescence at 460 nm (blue) in HEK293 cells (AID 720678)
How it was run: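 Blue-channel (Ex/Em 405/460 nm) intensity measured in HEK293 cultures after overnight compound exposure at 37C; signal expressed relative to triamterene. Cells plated 2,000 per well in 10% dialyzed FBS medium and allowed 4-5 hr to attach.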

[10] = qHTS assay to test for compound auto fluorescence at 590 nm (red) in HEK293 cells (AID 720679)
How it was run: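 Red-channel autofluorescence (Ex/Em 540/590 nm; Rose Bengal sodium reference) was measured after overnight 37C, 5% CO2 exposure of attached HEK293 cells, 2,000 per well in medium with 10% dialyzed FBS.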

[11] = qHTS assay to test for compound auto fluorescence at 535 nm (green) in HEK293 cells (AID 720680)
[12] = qHTS assay to test for compound auto fluorescence at 460 nm (blue) in HEK293 cell free culture (AID 720681)
How it was run: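 Blue fluorescence (Ex 405/Em 460 nm, triamterene-equivalent) was read immediately after pin transfer of compound or DMSO into medium (DMEM, 10% FBS) without cells.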

[13] = qHTS assay to test for compound auto fluorescence at 535 nm (green) in HEK293 cell free culture (AID 720682)
How it was run: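 Cell-free medium (DMEM, 10% FBS) receives compound or DMSO by pintool. Plate read directly at Ex 485/Em 535 nm. Signal converted to fluorescein equivalency.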

[14] = qHTS assay to test for compound auto fluorescence at 590 nm (red) in HEK293 cell free culture (AID 720683)
How it was run: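 Red-channel autofluorescence of compounds in culture medium (DMEM, 10% FBS), no cells, measured at 540/590 nm. Rose Bengal sodium is the reference fluorophore for equivalence.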

[15] = qHTS assay to test for compound auto fluorescence at 460 nm (blue) in HepG2 cell free culture (AID 720685)
How it was run: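 Cell-free plates of MEM plus 10% FBS received 23 nL compound or DMSO vehicle; blue-channel (405/460 nm) intensity scored against triamterene as reference fluorophore.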

[16] = qHTS assay to test for compound auto fluorescence at 535 nm (green) in HepG2 cell free culture (AID 720686)
[17] = qHTS assay to test for compound auto fluorescence at 460 nm (blue) in HepG2 cells (AID 720687)
How it was run: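 Blue-channel autofluorescence (Ex/Em 405/460 nm, triamterene-equivalent) was measured after 1 hr compound exposure at 37 C, 5% CO2. Cells were HepG2, plated overnight at 37 C in MEM plus 10% FBS.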

[18] = qHTS assay to test for compound auto fluorescence at 590 nm (red) in HepG2 cell free culture (AID 720684)
How it was run: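 Cell-free; medium MEM + 10% FBS; compound or DMSO added by pintool; read Ex 540/Em 590 nm; Rose Bengal sodium as red reference fluorophore.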

[19] = molecular target: Glucocorticoid receptor (Homo sapiens) (UniProt P04150); test: qHTS assay to identify small molecule agonists of the glucocorticoid receptor (GR) signaling pathway (AID 720691; active = well fitted activation curve with a large enough effect in the signal ratio in the repeat runs, not every such curve was filed as active; the % refers to the signal ratio)
Sequence of Glucocorticoid receptor (Homo sapiens) (P04150 whole entry, looked up): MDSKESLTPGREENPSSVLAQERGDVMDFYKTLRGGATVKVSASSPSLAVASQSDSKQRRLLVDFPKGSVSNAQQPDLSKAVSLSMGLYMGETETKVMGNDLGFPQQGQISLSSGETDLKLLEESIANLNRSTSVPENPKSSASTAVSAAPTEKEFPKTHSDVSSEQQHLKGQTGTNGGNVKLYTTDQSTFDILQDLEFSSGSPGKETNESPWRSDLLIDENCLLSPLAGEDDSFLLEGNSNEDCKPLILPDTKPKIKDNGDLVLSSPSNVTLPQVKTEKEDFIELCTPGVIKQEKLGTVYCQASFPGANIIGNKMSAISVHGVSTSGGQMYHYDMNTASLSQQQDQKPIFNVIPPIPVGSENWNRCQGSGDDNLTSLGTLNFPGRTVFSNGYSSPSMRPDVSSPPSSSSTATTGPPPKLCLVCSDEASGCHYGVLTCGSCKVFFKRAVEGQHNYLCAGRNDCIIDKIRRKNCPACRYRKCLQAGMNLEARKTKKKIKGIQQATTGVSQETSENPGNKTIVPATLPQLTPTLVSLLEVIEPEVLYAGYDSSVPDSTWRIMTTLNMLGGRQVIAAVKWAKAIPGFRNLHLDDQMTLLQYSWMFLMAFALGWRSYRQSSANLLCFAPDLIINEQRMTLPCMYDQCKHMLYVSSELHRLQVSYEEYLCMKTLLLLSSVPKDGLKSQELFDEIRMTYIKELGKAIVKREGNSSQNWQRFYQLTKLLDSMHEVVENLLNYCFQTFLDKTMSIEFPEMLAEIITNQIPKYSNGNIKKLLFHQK
How it was run: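 Cells: GR-bla HeLa, endogenous GR with stably integrated GRE-beta-lactamase reporter. Treatment 18 h, 37 C, compounds delivered in DMSO. Detection via LiveBLAzer B/G FRET substrate, 2 h RT, fluorescence intensity.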

[20] = molecular target: Glucocorticoid receptor (Homo sapiens) (UniProt P04150); test: qHTS assay to identify small molecule antagonists of the glucocorticoid receptor (GR) signaling pathway (AID 720692; active = well fitted inhibition curve with a large enough effect in the signal ratio in the repeat runs, not every such curve was filed as active; the % refers to the signal ratio)
How it was run: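 Quantitative HTS in antagonist format: HeLa cells expressing endogenous GR and a stably integrated GRE-bla reporter, stimulated with 5 nM dexamethasone (final) alongside test compounds for 18 h.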

Row | SMILES | Potency [1] | Potency [2] | Potency [3] | Potency [4] | Potency [5] | Potency [6] | outcome [7] | outcome [8] | outcome [9] | outcome [10] | outcome [11] | outcome [12] | outcome [13] | outcome [14] | outcome [15] | outcome [16] | outcome [17] | outcome [18] | Potency [19] | Potency [20]
1 | COCCOCCOC | inactive | inactive | inactive | inactive | inactive | inactive | inactive | inactive | inactive | inactive | inactive | inactive | inactive | inactive | inactive | inactive | inactive |  |  | 
2 | COc1ccccc1NC(=O)CC(C)=O | inactive |  | inactive | inactive | inactive | inactive | inactive | inactive | inactive | inactive | inactive | inactive | inactive | inactive | inactive | inactive | inactive | inactive |  | 
3 | C=CCOC(=O)CC(C)C | inactive | inactive | inactive | inactive | inactive | inactive | inactive | inactive | inactive | inactive | inactive | inactive | inactive | inactive | inactive | inactive | inactive |  | inactive | inactive
4 | Nc1cccc(N)c1 | inactive | inactive | inactive | inactive | inactive | 24 µM (active) | inactive | inactive | inactive | inactive | inactive | inactive | inactive | inactive | inactive | inactive | inactive | inactive |  | 
5 | C1CNCCN1 | inactive | inactive | inactive | inactive | inactive | inactive | inactive | inactive | inactive | inactive | inactive | inactive | inactive | inactive | inactive | inactive | inactive |  | inactive | inactive
6 | COc1ccccc1O | inactive and 4.35 µM (active) |  | inactive | inactive | inactive | inactive | inactive | inactive | inactive | inactive | inactive | inactive | inactive | inactive | inactive | inactive | inactive | inactive | inactive | inactive
7 | OCCCc1ccccc1 | inactive | inactive | inactive | inactive | inactive | inactive | inactive | inactive | inactive | inactive | inactive | inactive | inactive | inactive | inactive | inactive | inactive |  | inactive | inactive
8 | C[C@]12C=CC(=O)C=C1CC[C@@H]1[C@@H]2C(=O)C[C@@]2(C)[C@H]1CC[C@]2(O)C(=O)CO | inactive |  | inactive | inactive | inactive | inactive | inactive | inactive | inactive | inactive | inactive | inactive | inactive | inactive | inactive | inactive | inactive |  |  | 

Reference: PubChem BioAssay (Tox21)
